The results in this text go back to article PMC5540273 (PLoS ONE, 2017).

Test systems include ACVR2A; ACVR2B; ACVRL1; ADCK4; AKT1; AKT2; AKT3; ALK; ANKK1; AURKA; AURKB; AURKC; AXL.
Details in all cases: concentration: 1 μM, replicates: in singlicate; n = 1
The next assay deals with T1, ADCK3.
T1 construct: gene CABC1

A further assay deals with T2, AMPK-alpha1.
T2 construct: gene PRKAA1

In the next assay the test system is T3, AMPK-alpha2.
T3 construct: gene PRKAA2

A further assay has as its system T4, ARK5.
T4 construct: gene NUAK1

A further assay deals with T5, ASK1.
T5 construct: gene MAP3K5

Another assay relates to T6, ASK2.
T6 construct: gene MAP3K6

The test system of a further assay is T7, BIKE.
T7 construct: gene BMP2K
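Also: KINOMEscan kinase panel screen.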

For the molecule `Cc1cn2c(=O)cc(N3CCOCC3)nc2n1Cc1cccc(Cl)c1Cl` [GSK2334006], the “%Inh” value came to 8% with ACVR2A; 23% in the assay with ACVR2B; 0% with ACVRL1; 7% with ADCK3; 17% in the assay with ADCK4; 0% with AKT1. Further, the “%Inh” value with AKT2 is 26%; in the assay with AKT3 it was 26%; with ALK it was 6%; in the assay with AMPK-alpha1 it was 29%; in the assay on AMPK-alpha2, 0%; in the assay on ANKK1, 0%. Moreover, the “%Inh” value is reported as 14% in the assay with ARK5; 1% in the assay with ASK1; 3% with ASK2; 0% with AURKA; 26% with AURKB; 44% with AURKC. In addition, the entries for the “%Inh” value with AXL and in the assay with BIKE were 0% and 27%, respectively.

Take `COc1cc2c(cc1OCCN1CCN(C)CC1)ncc1c3ccc(C#N)cc3[nH]c21`: the “%Inh” value was found to be 10% in the assay on ACVR2A; 0% in the assay with ACVR2B; 0% in the assay with ACVRL1; 0% in the assay on ADCK3; 3% with ADCK4; 0% in the assay with AKT1. Besides, the “%Inh” value is listed as 18% in the assay on AKT2; 0% in the assay on AKT3; 0% in the assay on ALK; 10% with AMPK-alpha1; 0% in the assay with AMPK-alpha2; 54% in the assay on ANKK1. In addition, the “%Inh” value in the assay on ARK5 was determined as 22%; in the assay with ASK1, 0%; with ASK2, 0%; in the assay with AURKA, 0%; in the assay with AURKB, 70%; in the assay with AURKC it was 33%. Moreover, the “%Inh” value with AXL worked out at 26%; with BIKE it was 100%.

In the case of `Cl.Nc1ncnc2occ(-c3ccc(NC(=O)Nc4cc(C(F)(F)F)ccc4F)cc3)c12` [SB-707548], the “%Inh” value in the assay on ACVR2A is 81%; in the assay with ACVR2B it was 2%; in the assay on ACVRL1, 0%; in the assay with ADCK3 it was 10%; with ADCK4, 28%; in the assay with AKT1, 0%. Also, the “%Inh” value in the assay on AKT2 is reported as 0%; in the assay on AKT3, 0%; in the assay with ALK, 75%; in the assay on AMPK-alpha1 it was 5%; in the assay on AMPK-alpha2, 22%; with ANKK1, 77%. Further, the “%Inh” value was 21% in the assay on ARK5; 32% with ASK1; 0% with ASK2; 53% in the assay with AURKA; 96.7% in the assay with AURKB; 53% with AURKC. Also, the “%Inh” value was 97.7% in the assay with AXL and 10% in the assay on BIKE.

With `Cn1ccc2ncnc(Oc3ccc(NC(=O)Nc4ccncc4)c(Cl)c3)c21`, the “%Inh” value in the assay on ACVR2A stood at 0%; in the assay with ACVR2B it was 0%; in the assay with ACVRL1, 4%; in the assay with ADCK3 it was 0%; in the assay with ADCK4, 0%; in the assay with AKT1, 9%. Moreover, the “%Inh” value in the assay on AKT2 was found to be 14%; in the assay with AKT3, 0%; in the assay on ALK it was 0%; in the assay on AMPK-alpha1 it was 0%; with AMPK-alpha2 it was 5%; in the assay on ANKK1, 0%. Besides, the “%Inh” value in the assay with ARK5 worked out at 14%; with ASK1, 0%; in the assay on ASK2 it was 0%; in the assay on AURKA, 0%; in the assay on AURKB, 3%; in the assay on AURKC it was 0%. For the same molecule, the “%Inh” value in the assay with AXL and in the assay on BIKE was 0% in each case.

As to `Fc1ccc(-c2nn3c(OCC(F)(F)F)cccc3c2-c2ccncc2)cc1` [GW514784], the “%Inh” value is recorded as 0% with ACVR2A; 0% in the assay with ACVR2B; 0% with ACVRL1; 18% with ADCK3; 46% in the assay with ADCK4; 0% with AKT1. The “%Inh” value is given as 0% with AKT2; 0% in the assay with AKT3; 0% in the assay on ALK; 0% with AMPK-alpha1; 0% with AMPK-alpha2; 25% in the assay with ANKK1. Also, the “%Inh” value in the assay with ARK5, with ASK1, in the assay on ASK2, in the assay on AURKA, in the assay on AURKB and in the assay on AURKC was 0% each time. Also, the “%Inh” value in the assay on AXL turned out to be 0%; with BIKE it was 11%.

Take `NCC(NC(=O)c1cc(-c2cn[nH]c2)c(-c2ccnc3[nH]ccc23)s1)c1ccccc1.O=C(O)C(F)(F)F.O=C(O)C(F)(F)F` (stereo not shown) [GSK1325775]: the “%Inh” value worked out at 15% in the assay on ACVR2A; 0% with ACVR2B; 0% with ACVRL1; 52% in the assay with ADCK3; 58% with ADCK4; 66% in the assay with AKT1. Moreover, the “%Inh” value in the assay on AKT2 came to 23%; in the assay on AKT3, 83%; with ALK, 38%; with AMPK-alpha1, 17%; with AMPK-alpha2, 24%; in the assay on ANKK1 it was 0%. The “%Inh” value in the assay with ARK5 is 52%; in the assay with ASK1, 11%; in the assay on ASK2, 23%; with AURKA it was 95.6%; with AURKB, 83%; with AURKC, 82%. The “%Inh” value in the assay with AXL was determined as 45%; with BIKE, 99.7%.

Turning to `C[C@@H](Oc1cc(-n2cnc3ccc(NC(=O)NC(C)(C)C)cc32)sc1C(N)=O)c1ccccc1Cl` [GSK346294], the “%Inh” value was 0% in the assay with ACVR2A; 17% in the assay on ACVR2B; 1% with ACVRL1; 37% in the assay on ADCK3; 31% in the assay with ADCK4; 0% with AKT1. Besides, the “%Inh” value in the assay with AKT2 is recorded as 3%; in the assay on AKT3, 0%; in the assay with ALK, 0%; with AMPK-alpha1 it was 6%; in the assay with AMPK-alpha2, 12%; with ANKK1, 8%. The “%Inh” value came to 11% in the assay on ARK5; 3% in the assay on ASK1; 0% in the assay on ASK2; 8% with AURKA; 22% in the assay on AURKB; 34% in the assay with AURKC. In addition, the “%Inh” value turned out to be 0% in the assay on AXL and 32% in the assay with BIKE.

Regarding `Cc1cccc(-c2nc(-c3ccc(S(C)(=O)=O)cc3)sc2-c2ccncc2)c1`, the “%Inh” value in the assay on ACVR2A, with ACVR2B, in the assay on ACVRL1, in the assay with ADCK3, with ADCK4 and with AKT1 was 0% in each case. Further, the “%Inh” value in the assay on AKT2 is recorded as 20%; in the assay with AKT3, 0%; with ALK it was 5%; with AMPK-alpha1 it was 1%; in the assay on AMPK-alpha2, 7%; with ANKK1 it was 0%. For the same molecule, the “%Inh” value is 13% with ARK5; 0% with ASK1; 15% with ASK2; 24% in the assay on AURKA; 23% with AURKB; 0% in the assay with AURKC. Also, the “%Inh” value in the assay with AXL stood at 12%; in the assay with BIKE it was 0%.

For `CC(C)(C)n1cnc2c(N)ncnc21` [SKF-97359], the “%Inh” value worked out at 0% in the assay on ACVR2A; 0% with ACVR2B; 0% in the assay on ACVRL1; 0% in the assay with ADCK3; 31% in the assay with ADCK4; 0% in the assay with AKT1. Further, the “%Inh” value in the assay on AKT2 came to 0%; in the assay with AKT3, 0%; in the assay with ALK, 29%; with AMPK-alpha1, 0%; in the assay on AMPK-alpha2, 0%; in the assay with ANKK1, 0%. Moreover, the “%Inh” value was found to be 19% with ARK5; 0% in the assay on ASK1; 0% in the assay with ASK2; 0% in the assay with AURKA; 15% in the assay on AURKB; 0% in the assay on AURKC. Further, the “%Inh” value with AXL is 45%; in the assay on BIKE, 0%.

Take `Cc1c(Cn2c(C)nn3c(=O)cc(N4CCOC(C)C4)nc23)cccc1C(F)(F)F` (stereo not shown) [GSK2344444]: the “%Inh” value in the assay with ACVR2A was found to be 22%; in the assay with ACVR2B it was 0%; in the assay with ACVRL1, 5%; with ADCK3, 3%; with ADCK4, 0%; in the assay on AKT1, 0%. Moreover, the “%Inh” value with AKT2 was 6%; in the assay on AKT3, 0%; in the assay with ALK it was 0%; in the assay on AMPK-alpha1 it was 0%; in the assay with AMPK-alpha2 it was 0%; with ANKK1 it was 0%. In addition, the “%Inh” value with ARK5 is recorded as 10%; in the assay on ASK1, 1%; in the assay on ASK2 it was 8%; in the assay on AURKA it was 0%; with AURKB, 0%; in the assay with AURKC, 8%. In addition, the results for the “%Inh” value in the assay on AXL and in the assay with BIKE were 0% and 16%, respectively.

Turning to `COc1ccc(Nc2nccc(N3CCC(NC(=O)Nc4cccc(C(C)=O)c4)C3)n2)cc1` (stereo not shown) [GSK1379731], the “%Inh” value in the assay on ACVR2A is on record as 0%; with ACVR2B, 11%; with ACVRL1, 0%; in the assay on ADCK3 it was 0%; with ADCK4, 11%; with AKT1 it was 0%. The “%Inh” value was found to be 0% in the assay on AKT2; 0% in the assay on AKT3; 15% in the assay on ALK; 0% with AMPK-alpha1; 0% in the assay on AMPK-alpha2; 0% in the assay on ANKK1. For the same molecule, the “%Inh” value with ARK5 was 50%; in the assay on ASK1, 0%; in the assay on ASK2, 0%; in the assay with AURKA it was 0%; in the assay on AURKB, 0%; in the assay on AURKC, 40%. The “%Inh” value with AXL amounted to 9%; in the assay on BIKE it was 30%.
